Source: PubChem BioAssay
BaF3 parental = parental Ba/F3 viability inhibition as JAK2V617F counter-screen. CellTiter-Glo ATP luminescence. inhibition, % at 5.6 µM. hit rate 1.1% among 220,000. AID 1486;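 active means inhibition above a per-campaign cutoff, the mean inhibition of all tested compounds plus 3 SD, cut at about 27% in these data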
KLF5 inhibitor = inhibitors of KLF5 expression; AID 1700; inhibition, % at 5 µM; DLD-1 KLF5 promoter-luciferase reporter, luminescence; hit rate 0.23% among 290,000;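 active means inhibition above a per-plate limit of that plate's mean compound inhibition plus 3 SD, cut at about 60% in these data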;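 further: higher means less KLF5 promoter-driven luciferase light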
aSyn UTR inh = 5' untranslated region of α-synuclein, MLPCN primary screen. alpha-synuclein 5'UTR reporter, inhibitor activity. hit rate 0.82% among 300,000. inhibition, % (tested at 7.5 µM); in the data active means inhibition above about 60%;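 further: H4 neuroglioblastoma cells stably carrying SNCA 5'UTR luciferase fusion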
APP 5UTR inh = APP translation inhibition | SH-SY5Y APP 5'UTR-luciferase reporter, luminescence | inhibition, % at 2 µM | AID 1285 | hit rate 0.82% among 190,000;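 active means inhibition above a set limit, derived from the sample mean plus 3 SD, cut at about 45% in these data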
IEC-6 tox = IEC-6 cytotoxicity, counter-screen for KLF5 inhibitors; luminescence viability; inhibition, % at 5 µM; hit rate 0.78% among 290,000; AID 1825; in the data active means inhibition above about 22%
Ba/F3 V617F tox = loss of viability in JAK2V617F-driven Ba/F3 cells; hit rate 1.1% among 220,000; Ba/F3 EpoR-JAK2V617F viability, ATP luminescence; inhibition, % at 5.6 µM;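 active means inhibition above the campaign mean plus 3 SD over all tested compounds, cut at about 24% in these data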;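 further: cytokine-independent growth of Ba/F3 cells driven by EpoR plus mutant JAK2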
BaF3 tox 2 = parental Ba/F3 viability inhibition for JAK2V617F counter-screen; inhibition, % at 5.6 µM; hit rate 31% among 580; CellTiter-Glo luminescence; cells kept alive by added IL-3; shares compounds with Ba/F3 V617F tox;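 active means cell growth inhibition above the hit limit set in the earlier mutant JAK2 cell screen, cut at about 27% in these data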
JAK2V617F conf = Ba/F3 EpoR-JAK2V617F viability loss, confirmation; AID 1521; CellTiter-Glo luminescence; inhibition, % at 5.6 µM; hit rate 66% among 580; shares compounds with Ba/F3 V617F tox;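 active means mean inhibition above the hit cutoff derived in the earlier primary screen, cut at about 25% in these data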;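 further: higher means lower luminescence from reduced cell ATP and viability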
Large screens that a line does not name were inactive (follow-up assays come after a bar, where shown). Compounds with a hit are over-represented: about 2.2% of the library has one in this group of screens.

C1=C(c2ccccc2)Nc2ccccc2N=C1c1ccccc1	Ba/F3 V617F tox 101.7 | BaF3 tox 2 inactive | JAK2V617F conf inactive
O=C(OCn1ncc(Cl)c(Cl)c1=O)c1ccc(F)cc1	APP 5UTR inh 96.7, Ba/F3 V617F tox 32.2 | BaF3 tox 2 inactive | JAK2V617F conf 97.3
Cc1[nH]c(=O)c(C(=O)/C=C/c2ccccc2F)c2c1CCCC2	Ba/F3 V617F tox 49.9 | BaF3 tox 2 inactive | JAK2V617F conf 95.8
O=C(c1cc(-c2ccc(Br)cc2)on1)N1CCc2ccccc2C1	none (no result: BaF3 parental, APP 5UTR inh, Ba/F3 V617F tox)
O=C(Nc1ccc(NC(=S)NC(=O)C(c2ccccc2)c2ccccc2)cc1)c1ccccc1	Ba/F3 V617F tox 28 | BaF3 tox 2 29 | JAK2V617F conf 64
Nc1ccn(Cc2cccc(F)c2)n1	none
CCc1c(C)[nH]n(-c2nc(-c3ccccc3)cs2)c1=O	none
Cc1ccccc1CS(=O)(=O)c1nnc([C@H](Cc2ccccc2)NC(=O)OC(C)(C)C)o1	APP 5UTR inh 69.9, Ba/F3 V617F tox 37.3 | BaF3 tox 2 inactive | JAK2V617F conf 95.0
Cc1ccc(NC(=S)N(CCCN2CCOCC2)Cc2ccco2)cc1Cl	none
COc1ccccc1-c1nnc(NC(=O)c2ccc(S(=O)(=O)N(C)C)cc2)o1	none
Cc1cccc(NC(=O)Cn2nnc3ccccc32)c1	none
CC(=O)Nc1ccc(NC(=O)c2cccc(-c3cc4ccccc4oc3=O)c2)cc1	none
CCn1ccc(C(=O)N2CCN(c3ncccn3)CC2)n1	none (no result: BaF3 parental, APP 5UTR inh, Ba/F3 V617F tox)
Cc1cc(NC(=O)c2cc(-c3ccc(C)c(C)c3)nc3ccccc23)no1	Ba/F3 V617F tox 63 | BaF3 tox 2 inactive | JAK2V617F conf inactive
O=C1N=C(N2CCOCC2)S/C1=C\c1ccc(OS(=O)(=O)c2ccccc2)cc1	Ba/F3 V617F tox 44.4 | BaF3 tox 2 inactive | JAK2V617F conf inactive
O=C(Cc1cccs1)Nc1cc(SCCO)cc([N+](=O)[O-])c1	none
CC(C)(C)OC(=O)N[C@@H](Cc1ccccc1)c1nnc(S(=O)(=O)Cc2cccc(F)c2)o1	APP 5UTR inh 52.8, Ba/F3 V617F tox 44.0 | BaF3 tox 2 inactive | JAK2V617F conf 72.4
CC(C)CN(C(=O)COC(=O)c1ccc(Br)cc1)c1c(N)n(Cc2ccccc2)c(=O)[nH]c1=O	none (no result: BaF3 parental, KLF5 inhibitor, APP 5UTR inh, IEC-6 tox, Ba/F3 V617F tox)
Cc1ccc(C(=O)NC(=S)N2CCCC2)cc1	none (no result: BaF3 parental, APP 5UTR inh, Ba/F3 V617F tox)
c1ccc(-c2c[nH]c3[n+]2CCCCC3)cc1	none
CC(=O)c1cccc(NC(=O)/C=C/c2ccc([N+](=O)[O-])s2)c1	APP 5UTR inh 81.4, Ba/F3 V617F tox 101.2 | BaF3 tox 2 106.1 | JAK2V617F conf 100.0
CSc1ncccc1C(=O)N1CCN(S(=O)(=O)c2cc(C)ccc2C)CC1	none (no result: BaF3 parental, APP 5UTR inh, Ba/F3 V617F tox)
C=CCn1c(CNC(=O)c2ccco2)nnc1SCC(=O)N1c2ccccc2Sc2ccccc21	Ba/F3 V617F tox 71.5 | BaF3 tox 2 inactive | JAK2V617F conf inactive
O=C(Oc1cccc2c(O)cccc12)c1ccccc1	Ba/F3 V617F tox 23.9 | BaF3 tox 2 inactive | JAK2V617F conf 67.4
COc1ccc(C(=O)COC(=O)c2ccc(N(C)C)cc2)cc1	none
O=C(Nc1ccccc1C(=O)O)c1ccc(Br)o1	Ba/F3 V617F tox 23.8 | BaF3 tox 2 inactive | JAK2V617F conf inactive
CNC(=O)c1nnsc1S(=O)(=O)c1ccc(Cl)cc1	APP 5UTR inh 94.9, IEC-6 tox 47.6, Ba/F3 V617F tox 91.1 | BaF3 tox 2 68.3 | JAK2V617F conf 97.9
COC(CN(C)S(=O)(=O)c1cc2c3c(c1)CCN3C(=O)CC2)OC	none (no result: BaF3 parental, APP 5UTR inh, Ba/F3 V617F tox)
O=C(O[C@@H]1OC2COC(=O)c3cc(O)c(O)c(O)c3-c3c(cc(O)c(O)c3O)C(=O)O[C@@H]([C@H]1O)[C@@H]2O)c1cc(O)c(O)c(O)c1	Ba/F3 V617F tox 47.9 | BaF3 tox 2 inactive | JAK2V617F conf inactive
CC1=CC(C)(C)N2C(=O)C3(SCC(=O)N3c3ccc(O)cc3)c3cc(C)cc1c32 (stereo unspecified)	none
Cc1ccccc1-c1nc(CN2CCC(C(=O)NCCCN3CCCC3)CC2)c(C)o1	none
N#CCN(N=Nc1ccccc1)c1ccccc1	none (no result: BaF3 parental, APP 5UTR inh, Ba/F3 V617F tox)
CC(C)(C)c1ccc(OCc2ccc(C(=O)N/N=C/c3ccc(O)c(O)c3)cc2)cc1	Ba/F3 V617F tox 100.8 | BaF3 tox 2 81.0 | JAK2V617F conf 99.3
CCCCCCCOc1ccc(OC(=O)c2ccncc2)cc1	Ba/F3 V617F tox 52.4 | BaF3 tox 2 64.8 | JAK2V617F conf 92.9
CC1(C)Cc2nc3sc4c(SCC(=O)NCc5ccco5)ncnc4c3cc2CO1	Ba/F3 V617F tox 72 (no result: aSyn UTR inh) | BaF3 tox 2 62 | JAK2V617F conf 90
CCCOc1ccc(Oc2ccc(S(=O)(=O)N3CCN(C)CC3)cn2)cc1	none (no result: BaF3 parental, KLF5 inhibitor, APP 5UTR inh, IEC-6 tox, Ba/F3 V617F tox)
Oc1ccc(/C=C/c2ccnc3ccccc23)cc1	Ba/F3 V617F tox 46.6 | BaF3 tox 2 inactive | JAK2V617F conf 42.5
COc1cc(/C=C2\SC(=S)N(CC(=O)NC(C)(C)C)C2=O)cc(OC)c1OC	Ba/F3 V617F tox 102.4 | BaF3 tox 2 inactive | JAK2V617F conf inactive
Cc1ccc2c(CC(=O)NCc3ccco3)coc2c1C	Ba/F3 V617F tox 34.6 | BaF3 tox 2 inactive | JAK2V617F conf inactive
CC(NC(=O)CN(C)S(=O)(=O)c1cccc2nsnc12)c1ccccc1 (stereo unspecified)	none (no result: BaF3 parental, APP 5UTR inh, Ba/F3 V617F tox)
CCOc1ccc(N2CC(O)(c3cccs3)[N+]3=C2CCCC3)cc1 (stereo unspecified)	Ba/F3 V617F tox 23.5 | BaF3 tox 2 31.2 | JAK2V617F conf 46.2
Cn1cnc([N+](=O)[O-])c1Sc1nc2ccccc2[nH]1	Ba/F3 V617F tox 34.1 (no result: APP 5UTR inh) | BaF3 tox 2 inactive | JAK2V617F conf 43.5
COc1ccc(-c2cc(C(=O)N3CCCC3)c3ccccc3n2)cc1	none (no result: BaF3 parental, APP 5UTR inh, Ba/F3 V617F tox)
N#C/C(=C\c1ccc(O)c(O)c1)C(=O)NCCCc1ccccc1	Ba/F3 V617F tox 55.5 | BaF3 tox 2 inactive | JAK2V617F conf 87.1
COc1ccc(Nc2ccc3c(c2)=NC2(CCCCC2)[N+]=3[O-])cc1	APP 5UTR inh 49.2, Ba/F3 V617F tox 44.2 | BaF3 tox 2 inactive | JAK2V617F conf 99.7
O=C(c1ccccc1)N1N=C(c2ccccc2)CC1(O)C(F)(F)F (stereo unspecified)	none (no result: BaF3 parental, APP 5UTR inh, Ba/F3 V617F tox)
COc1ccc(NC2CCCN(C(=O)Cn3ccc(C)n3)C2)cc1OC (stereo unspecified)	none (no result: BaF3 parental, APP 5UTR inh, Ba/F3 V617F tox)
O=C(NCC1CCCO1)c1ccc(CNS(=O)(=O)c2cccc(Cl)c2)cc1 (stereo unspecified)	none
O=C(O)/C=C\C(=O)Nc1ccccc1C#Cc1ccc(Br)cc1	Ba/F3 V617F tox 35.8 | BaF3 tox 2 inactive | JAK2V617F conf inactive
CCOc1ccc(NC(=O)CN(C)C(=O)CCCn2c(=O)oc3ccccc32)cc1OCC	none (no result: BaF3 parental, KLF5 inhibitor, APP 5UTR inh, IEC-6 tox, Ba/F3 V617F tox)
CCOC(=O)C(=NC1CCCCC1)NNc1cccc(C(F)(F)F)c1	Ba/F3 V617F tox 36.4 | BaF3 tox 2 inactive | JAK2V617F conf inactive
C=CCNC(=S)NNC(=O)c1cccn(Cc2ccc(Cl)cc2Cl)c1=O	Ba/F3 V617F tox 30 | BaF3 tox 2 inactive | JAK2V617F conf inactive
Cc1ccc(OCCOC(=O)Cn2nc(C)c([N+](=O)[O-])c2C)cc1	Ba/F3 V617F tox 26.1 | BaF3 tox 2 inactive | JAK2V617F conf inactive
